Source: PubChem BioAssay AID492956 (The Scripps Research Institute Molecular Screening Center, 2010)
About 3,300 (0.97%) of roughly 340,000 compounds were called active. The list comes from a sample in which actives are over-represented; it also holds similar structures and randomly drawn compounds. A number with no mark means an inactive call.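 The calls were made as follows: active = inhibition above the mean over all tested compounds plus 3 SD (cut at about 30% in these data); inactive = the rest.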

These compounds were tested against Platelet-activating factor acetylhydrolase 2, cytoplasmic (Homo sapiens) (UniProt Q99487) (assay: PAFAH2 enzyme inhibitors, primary screen, biochemical, fluorescence polarization, human (AID 492956;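 also: inhibitors block probe labeling of enzyme so polarization drops; 0% = enzyme with DMSO and 100% = wells lacking PAFAH2 protein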)). Conditions: recombinant PAFAH2, FP-rhodamine activity probe, at 3.39 µM, stronger effect = higher value.
For CC1CN(C(=O)c2ccc([N+](=O)[O-])s2)CC(C)O1 (stereo unspecified), the inhibition was 5.08%. Oc1ccc2ccc3cccc[n+]3c2c1 gave an inhibition of 9.81%. Cc1cc(C)n2nc(C(=O)OCC(=O)N(CCC#N)c3ccc(F)cc3)nc2n1 was tested, and the inhibition was -0.66%. In the case of O=C(COC(=O)c1ccccc1SCC(=O)N1CCCC1)Nc1ccccc1OC(F)F, the inhibition is reported as 49.4% (active). In the case of O=C(COC(=O)/C=C/c1cccc(Cl)c1)NCc1cccs1, the inhibition is reported as 37% (active). Work on Clc1ccc(C2[C@H]3CN(CC4CCCCC4)[C@H](c4ccccc4)C34CC2(c2cccnc2)C4)cn1 (stereo partly specified) yielded an inhibition of -11.3%. Work on COc1cc2c(cc1NC(=O)COC(=O)/C=C/c1ccccc1)oc1ccccc12 yielded an inhibition of 1.23%. CCCCn1ccnc1C(=O)c1cccc(S(=O)(=O)N2c3ccccc3CC2C)c1 (stereo unspecified) was tested, and the inhibition was 0.31%. With O=C(COC(=O)c1cccnc1Cl)NC(=O)NC1CCCCC1 the inhibition was 0.86%. For O=C(O)c1ccc(NS(=O)(=O)c2ccc3c(c2)C(=O)c2cc(S(=O)(=O)Nc4ccc(C(=O)O)cc4)ccc2-3)cc1, the inhibition was 4.82%. CCc1nnc(SCc2cccc(F)c2)nc1CC showed an inhibition of 0.34%. In the case of CC(OC(=O)c1c(F)cccc1F)C(=O)NCCC1=CCCCC1 (stereo unspecified), the inhibition is reported as 8.3%. Work on CCOc1ncccc1C(=O)OCC(=O)NC1CC1 yielded an inhibition of 15.7%. COc1ccc(CCNC(=O)COC(=O)/C=C/c2cccs2)cc1OC showed an inhibition of 6.71%. Compound COC(=O)C1=C(C(=O)OC)C(c2cc([N+](=O)[O-])ccc2O)c2sc(=O)[nH]c2S1 (stereo unspecified) has an inhibition of 11.7%. For COc1cccc(NC(=O)[C@H](Cc2c[nH]c3ccccc23)NC(=O)[C@@H]2Cc3ccccc3CN2)c1, the inhibition was 4.49%. For O=C(CNC(=O)c1ccco1)OCC(=O)c1ccccc1, the inhibition was 4.2%. CC(CCc1ccccc1)NC(=O)COC(=O)c1ccc(F)cc1 (stereo unspecified) was tested, and the inhibition was 28%. For Cc1ccc(NC(=O)COC(=O)C2C3CC4OC(=O)C2C4C3)cc1Cl (stereo unspecified), the inhibition was 88.2% (active). O=C(c1c(F)cccc1F)N1CCN(c2ncc(Br)cn2)CC1 showed an inhibition of 9.7%. In the case of O=C(Cc1ccc(S(=O)(=O)N2CCOCC2)s1)NCCOc1ccccc1F, the inhibition is reported as 38.8% (active). In the case of Cc1cccc(NC(=O)/C=C/c2ccc3c(c2)OCO3)n1, the inhibition is reported as 0.78%. O=C(COC(=O)C12CC3CC(CC(O)(C3)C1)C2)NC12CC3CC(CC(C3)C1)C2 was tested, and the inhibition was 75.8% (active). COc1ccc(OC)c(/C=N/NC(=O)c2ccc[n+](CC(=O)c3ccccc3)c2)c1 gave an inhibition of -2.42%. O=C(Nc1ccc(C2CC2(Cl)Cl)cc1)c1cccc([N+](=O)[O-])c1 (stereo unspecified) was tested, and the inhibition was -4.09%. Work on CCOc1ccc(S(=O)(=O)N2CCC(C(=O)NCC(=O)Nc3cccc(Cl)c3C)CC2)cc1 yielded an inhibition of 8.28%.
